Shown are actives, neighbours in structure and some others; about 4.6% of the full set was active somewhere.
TRHR agonist = activates the human TRH receptor; P34981; TRHR cells, calcium flux fluo-8, FDSS agonist mode; activation, % at 2 µM; 0.18% of 360,000 active; AID 493084; note: 0% is about no effect
Target sequence (P34981 whole entry, looked up): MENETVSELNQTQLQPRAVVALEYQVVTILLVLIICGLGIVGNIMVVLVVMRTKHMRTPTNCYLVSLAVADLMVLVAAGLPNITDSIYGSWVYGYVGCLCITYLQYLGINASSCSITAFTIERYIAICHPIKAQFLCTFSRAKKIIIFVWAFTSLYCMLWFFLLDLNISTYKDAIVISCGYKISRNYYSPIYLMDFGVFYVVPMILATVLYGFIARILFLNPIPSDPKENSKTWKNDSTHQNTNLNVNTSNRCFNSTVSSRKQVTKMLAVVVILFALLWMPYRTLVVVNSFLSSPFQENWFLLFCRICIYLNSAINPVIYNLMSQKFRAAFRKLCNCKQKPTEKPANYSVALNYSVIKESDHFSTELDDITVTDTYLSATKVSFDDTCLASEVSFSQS
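Steps: seed TRHR cells overnight; add fluo-8 no-wash Ca dye, RT 30 min–1.5 h; record 10 s baseline; pin-transfer compounds; monitor fluorescence 1 cycle/s for the agonist window. Calcium increases flag candidate agonists.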
D1 ag = human D1 receptor agonism; AID 504660; 1% of 360,000 active; activation, % at 2 µM; HEK293 T-REx D1 cells, calcium flux, agonist mode; note: 0% is about no effect
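Tetracycline-induced HEK293 TREx D1 cells, force-coupled to calcium signalling, were dye-loaded with a no-wash calcium kit. Compound was pin-added after a 10 s baseline. Fluorescence was read kinetically at 1 cycle/s for 180 s, with calcium rises flagged as agonism.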
D1 antagonist = antagonists of human D1 dopamine receptor; P21728; HEK293 TREx D1 cells, calcium flux, dopamine EC80; stronger effect = lower value; activity change, negative = inhibition, % at 10 µM; 3.2% of 360,000 active; AID 504652; in the data active = activity change below about -30%; note: % is set by controls: 0 for no effect and ±100 for the full control effect
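Inducible Hek293 Trex D1 cells (tetracycline, overnight, 30 C). Calcium dye 30–90 min RT. Antagonist mode: EC80 dopamine added after 180 s compound read.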
D1 PAM = enhances dopamine response at the human D1 receptor | P21728 | HEK293 TREx D1 cells, calcium flux, dopamine EC20 potentiation | potentiation, % at 10 µM | 0.036% of 360,000 active | AID 504651; in the data active = potentiation above about 30%; note: 0% is about no effect
TRHR PAM = allosteric enhancers of human TRH receptor; P34981; TRHR cells, fluo-8 calcium fluorescence, EC20 TRH enhancement; enhancement, % at 2 µM; 0.66% of 360,000 active; AID 493056; in the data active = enhancement above about 30%; note: 0% is about no effect
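TRHR-expressing cells loaded with fluo-8 calcium dye were read kinetically (ex 480/em 530) during compound addition, then stimulated with an EC20 of TRH (10 nM final). Enhancement of the Gq-mediated intracellular calcium response was scored.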
Active calls of the source: *; ! = not active in a repeat. Cut-off read from the data, not from the text of the source, unless noted: active = activation above about 30%; inactive = the rest.

SMILES | TRHR agonist | D1 ag | D1 antagonist | D1 PAM | TRHR PAM
CCOC(=O)c1c(C)[nH]c(C)c1S(=O)(=O)NCC(=O)Nc1cccc(C(F)(F)F)c1 | 0 | 5 | -40* | 1 | 0
O=C(Nc1ccccc1C(=O)Nc1nnc(C(F)(F)F)s1)c1ccccc1 | 2 | 26 | -39* | -5 | -4
O=C(CNC(=O)c1ccccc1O)N/N=C/c1cc(Br)ccc1OC(=O)/C=C/c1ccco1 | 1 | 7 | -33* | -8 | 15
O=C(CCNC(=O)c1ccccc1)Oc1ccc([N+](=O)[O-])cc1 | 1 | 6 | -46* | -6 | -4
Cc1ccc(-n2ncc(C(=O)N3CCN(Cc4ccccc4)CC3)c2C2CCN(C(=O)OC(C)(C)C)CC2)c(C)c1 | 1 | -1 | -21 | -6 | -4
Cc1ccc(C(=O)C(C)OC(=O)CCN=C2NS(=O)(=O)c3ccccc32)cc1 (stereo unspecified) | 0 | 17 | -39* | -6 | -5
CCn1ccc2cc(S(=O)(=O)N3CCCN(C(=O)Nc4ccccc4F)CC3)ccc21 | -1 | 0 | -7 | 2 | -7
COc1ccc(/C=N/NC(=O)c2cc(OC)c(OC)c(OC)c2)cc1CN1CCc2cc(OC)c(OC)cc2C1C (stereo unspecified) | -1 | 3 | -5 | -2 | 20
COc1ccc(C(=O)N2CCN(CCc3ccccn3)CC2)cc1 | 0 | 50*! | -46*! | 6 | 19
CCC(C)NC(=O)C1CCN(S(=O)(=O)c2cccc3nonc23)CC1 (stereo unspecified) | 0 | -3 | -3 | 3 | 31*
CCCCn1cc(S(=O)(=O)c2ccc(C)c(C)c2)c(=O)c2cc(F)c(N(CC)CC)cc21 | 0 | 1 | 2 | 0 | 3
O=C(NCc1ccco1)c1ccc(Cn2c(SCc3ccc(F)cc3)nc3cccnc32)cc1 | 0 | 15 | -2 | -3 | -9
Cc1c(Cl)cccc1-n1ncc(C(=O)NCc2cccs2)c1C1CCN(C(=O)OC(C)(C)C)CC1 | 1 | 1 | 6 | -4 | 9
CCc1ccc(Sc2cc(C(=O)NCCCN3CCCC(C)C3)c3ccccc3n2)cc1 (stereo unspecified) | 1 | 36* | -22 | 0 | 2
O=C(NCCCN1CCCCCC1)c1ccc(CS(=O)(=O)Cc2ccccc2F)o1 | 0 | -1 | 1 | 4 | 1
C=CCOc1ccc(/C=N/N2C(=O)C(CC(=O)Nc3ccc(F)cc3F)SC2=NC)cc1 (stereo unspecified) | 3 | 14 | -49* | -6 | 1
O=C(COC(=O)C1CCCCC1)Nc1ccc(N2CCCCC2)cc1 | 0 | -1 | -30* | -1 | -4
CNS(=O)(=O)c1cc(-c2nnc(Nc3cc(C)ccc3C)c3ccccc23)ccc1C | 0 | -1 | -7 | 5 | -2
COc1cc(/C=N/NC(=O)C23CC4CC(CC(C4)C2)C3)cc(Br)c1O | 0 | 1 | 22 | -4 | 3
CCOC(=O)C1=C(C)NC(C)=C(C(=O)OCCNC(=O)c2cccnc2)C1c1cccc([N+](=O)[O-])c1 (stereo unspecified) | -1 | 1 | 1 | -6 | -3
CCOC(=O)/C(N=Nc1c(C)n(C)n(-c2ccccc2)c1=O)=C(/O)c1ccccc1 | 0 | 1 | -5 | -1 | -3
CN1CCN(C(=O)CCCN2C(=O)/C(=C/c3ccccc3)SC2=S)CC1 | 1 | 7 | -30 | -14 | 2
CCOc1ccc(N(c2nc(-c3ccc(OC)c(OC)c3)no2)c2nc(-c3ccc(OC)c(OC)c3)no2)cc1 | 1 | 1 | -7 | 3 | -4
CC(C)NC(=O)C1CCCN(S(=O)(=O)c2cccc3nonc23)C1 (stereo unspecified) | 0 | 0 | 13 | -7 | 2
Cn1c(SCc2ccc(F)cc2)nc2ccc(C(=O)NCc3ccc(F)cc3)cc21 | 2 | 13 | -32* | -3 | 6
SMILES | TRHR agonist | D1 ag | D1 antagonist | D1 PAM | TRHR PAM
CN(C)CCCN(C(=O)COc1ccccc1)c1nc2c(F)cccc2s1 | 1 | 1 | 24 | 3 | 32*
CCOC(=O)c1c(Nc2ccc(OCC)cc2)nnc(-c2ccccc2)c1-c1ccccc1 | 0 | -2 | 15 | -2 | -13
CCN(CC)CCNC(=S)Nc1ccc2nc3n(c(=O)c2c1)CCCCC3 | 0 | 3 | -5 | -3 | 9
Cc1ccc(S(=O)(=O)NCCCCCC(=O)NC(C)(C)CO)cc1 | 1 | 0 | 4 | -1 | 1
O=C(Nc1ccc(F)cc1)C1CCC(N2C(=O)c3ccccc3C2=O)CC1 (stereo unspecified) | 1 | 7 | -30* | 0 | -1
COC(=O)Cn1ccc2cc(S(=O)(=O)N3CCCCCC3)ccc21 | 0 | 2 | 8 | -9 | -4
